Only some compounds are listed: those with a hit (about 2.3% of all), similar ones and a draw of the others.
Nrf2 block: Nrf2 qHTS screen for inhibitors; A549 ARE-Fluc reporter, luciferase luminescence, 18-24 h; Potency, µM (top dose mostly 46 µM), for the others: at the top dose activity change, negative = inhibition, most hits filed as inhibitors; hit rate 2.1% among 360,000; AID 504444, 2011; note: potency is the fitted concentration of half-maximal effect; % is set by controls: 0 for no effect and ±100 for the full control effect; nearly all actives have a fitted effect of over 60% in size
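Quantitative HTS in A549 cells stably bearing an antioxidant response element-firefly luciferase construct. Inhibition of Nrf2-driven transcription was scored by luminescence after 18-24 h of compound exposure at 37 °C.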
A549 viability: Nrf2 qHTS screen for inhibitors: counterscreen for cytotoxicity; hit rate 0.16% among 390,000; AID 504648, 2011; Potency, µM (titrated, usually from 46 µM), for inactives: at the highest dose activity change, negative = cytotoxicity, hits mostly inhibitors; A549 ARE-Fluc cells, CellTiter-Fluor viability, 18-24 h; note: potency is the fitted concentration of half-maximal effect; % is set by controls: 0 for no effect and ±100 for the full control effect
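Cytotoxicity counterscreen: CellTiter-Fluor fluorescence was measured in A549 ARE_Fluc cells after 18-24 h of compound exposure in a concentration series. The subsequent BugLite luminescent read reports ARE-luciferase activity.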
IL-2 act: qHTS of IL-2 Activators. hit rate 0.065% among 360,000. IL-2 activation reporter assay, cell-based qHTS; stimulated with anti-CD3/CD4/CD28 beads; in transgenic mouse T cells. activation, % (series mostly up to about 46 µM); in the data active = activation above about 50%; inconclusive = mostly about 30% to 49%; note: 0% is about no effect
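Using fluorescent plate cytometry, EGFP and DsRed are detected in transgenic mouse T cells stimulated 18 h at 37 degrees C with antibody-coated beads after 60 min compound pretreatment.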
Nrf2 activator: qHTS of Nrf2 Activators | AID 624171, 2012 | AREc32 ARE-luciferase reporter (MCF7-derived line), luminescence, 24 h | hit rate 0.31% among 410,000 | Potency, µM (highest dose often 46.1 µM), inactives show top-dose activation, most hits filed as activators; note: potency is the fitted concentration of half-maximal effect; % of control where 0% means no effect; nearly all actives have a fitted effect of over 65% in size
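ARE-driven firefly luciferase activity in AREc32 cells measured after a 24 hr compound exposure at 37 deg C, using Steady-Glo reagent and a 30 min room-temperature hold.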
An asterisk follows results filed as active; ? = inconclusive; / = not tested or not shown; [ ] = another dose, or the depositor's remark. Unless noted, calls come from the whole dose curve; as a rule, active = well fitted curve in the direction sought with a large enough effect; inconclusive = small, poorly fitted or top-dose-only effect, or another doubt; inactive = no such curve, though single readings can be large; an effect the other way counts as inactive or inconclusive.

SMILES	Nrf2 block	A549 viability	IL-2 act	Nrf2 activator
COc1cccc(NS(=O)(=O)c2cc(-c3cnc(C4CC4)o3)ccc2C)c1	/	?	/	0%
O=c1[nH]nc(CNc2cccc(C(F)(F)F)c2)c2ccccc12	13µM*	0%	-3	3%
Cn1c(N)c(C(C[N+](=O)[O-])c2c(F)cccc2Cl)c(=O)n(C)c1=O (stereo not given)	11%	-5%	-3	16µM*
N#Cc1c(N)n(CCOC(=O)c2cccc(Br)c2)c2nc3ccccc3nc12	-8%	-4%	0	3%
Cc1ccc(Sc2cnn(-c3ccccc3)c(=O)c2Cl)cc1	6%	1%	0	5µM*
O=C(CSc1nnc2ccc3ccccc3n12)c1ccc(F)cc1	?	0%	/	13µM*
CCOc1ccc(C(c2c(O)cc(C)n(CCOC)c2=O)N2CCN(c3ccccc3)CC2)cc1 (stereo not given)	/	-3%	/	-1%
CCOC(=O)Cc1csc(/N=C/c2c(O)n(-c3ccccc3C(F)(F)F)c(=O)c3ccccc23)n1	13µM*	-20%	16	-1%
CC(C)(C)OC(=O)NCc1ccc(CNC(=O)c2ncn(Cc3ccccc3)c2C(=O)NCc2ccc(CNC(=O)OC(C)(C)C)cc2)cc1	1%	7%	0	-1%
CC1=NNC(=O)C1CC(=O)N/N=C/C(Br)=C/c1ccccc1 (stereo not given)	1%	-7%	0	?
Cc1ccc(NC(=O)c2ccc(F)cc2)cc1S(=O)(=O)N1CCCCCC1	?	-9%	0	4%
c1ccc2c(c1)CCN(c1nc3ccccc3n3cnnc13)C2	15%	-7%	-1	13µM*
COc1ccc(NC(=O)c2sc3nc(-c4cccnc4)ccc3c2N)cc1OC	-19%	-4%	94*	-1%
COc1cccc(Cn2cnc3c2c(=O)n(C)c(=O)n3C)c1	13µM*	-1%	/	-1%
CCCNc1nc2c(c(=O)n(C)c(=O)n2C)n1CCCc1ccccc1	?	0%	0	-1%
Cc1ccc(NC(=O)/C(=C/c2cccc([N+](=O)[O-])c2)NC(=O)C2CCCCC2)c(C)c1	9.2µM*	-20%	-2	-1%
CC(=O)c1ccc(OCCCC(=O)N2CCN(S(=O)(=O)c3ccc(C(C)C)cc3)CC2)cc1	21µM*	-22%	0	0%
[N-]=[N+]=CC(=O)CNC(=O)[C@@H](Cc1ccccc1)N1C(=O)c2ccccc2C1=O	/	13µM*	-1	0%
CCCN1CNc2c(c(=O)[nH]c(=S)n2CCc2ccc(OC)cc2OC)C1	-3%	15%	/	/
COc1cccc(-c2cc(C(=O)Nc3c(C)nn(Cc4ccccc4Cl)c3C)no2)c1	6.5µM*	-9%	/	7%
CCN(CC)S(=O)(=O)c1ccc(NC(=O)c2c(C)oc3ncnc(N4CCCCC4)c23)cc1	?	10%	/	0%
CC(=O)N(c1ccc(Cl)cc1)C1SC(=O)N(c2ccccc2)C1=O (stereo not given)	0%	-1%	/	/
CC(=O)Oc1ccc(C#C/C=C2\c3ccccc3C(=O)N2c2ccccc2)cc1	?	?	0	?
CSc1ncc(C(=O)NCc2ccc(F)cc2)c(-c2ccccc2)n1	41%	7%	/	2%
C=CCSc1cc(C)nc2c(-c3ccccc3)cnn12	?	-2%	1	13%
SMILES	Nrf2 block	A549 viability	IL-2 act	Nrf2 activator
CCCNc1nc2c(c(=O)n(C)c(=O)n2C)n1CCc1ccccc1	4.1µM*	-18%	-3	0%
Cc1ccc(OCC(=O)OCc2cc(=O)n3nc(-c4cccs4)sc3n2)cc1C	18%	-1%	/	0%
S=C(Nc1ccccc1)N1CCC(Cc2ccccc2)CC1	16µM*	-16%	-1	0%
CCOC(=O)N1CCC(NC(=O)c2cc3c(-c4ccc(OC)c(OC)c4)nn(C)c3s2)CC1	?	1%	-2	-1%
COc1ccc(CNc2nc(S(=O)(=O)c3ccccc3)c(Cl)s2)cc1OC	15µM*	-22%	-3	3%
COc1ccc2nc(NC(=O)c3nc(S(=O)(=O)Cc4ccccc4F)ncc3Cl)sc2c1	3%	?	/	10µM*
CN1CCS/C1=C\C=C1/SC(=S)N(CC(=O)O)C1=O	-14%	-12%	65*	0%
COc1ccc(OC)c(S(=O)(=O)Nc2cc(OC)c(Cl)cc2OC)c1	?	1%[1.84 µM]	-1	0%
COc1ccc(-n2nnnc2S(=O)(=O)CC(=O)N2CCCCC2)cc1	26µM*	?	-4	-4%
Cc1ccc(NC(=S)NC(NC(=O)c2ccccc2)C(Cl)(Cl)Cl)c(C)c1 (stereo not given)	21µM*	?	-1	3%
Cc1oc2ncn(C)c(=O)c2c1C(=O)NCCCN1CCCC(C)C1 (stereo not given)	?	11%	/	0%
Cc1c(Cl)cccc1NC(=O)Nc1nnc(N(C)Cc2ccccc2)s1	0%	6%	/	0%
O=C1NC2c3c(I)sc(I)c3C(=O)C2O1 (stereo not given)	?	-8%	-1	11µM*
CCS(=O)(=O)c1c(Nc2ccc(F)c(Cl)c2)sc(C(=O)c2ccccc2)c1N	21µM*	?	/	10%
O=c1c2sc3ccccc3c2n(Cc2ccc(F)cc2)c(=O)n1Cc1ccco1	-9%	5%	/	5%
COc1ccc2c(Sc3ccc(Cl)cc3)c(C(=O)N3CCCCC3)[nH]c2c1	21µM*	-9%	/	0%
Cc1cc(N2CCN(S(=O)(=O)c3ccc(Cl)c(Cl)c3)CC2)c2ccccc2n1	23µM*	-3%	-1	1%
CC(C)Cc1nc(N2CCN(C(=O)c3ccccc3)CC2)c(C#N)c2c1CCC2	23µM*	/	-2	2%
CS(=O)(=O)c1cccc(NC(=O)C2CC2)c1	1%	-1%	-3	0%
CCCOc1ccccc1Cn1c(=O)sc2ccccc21	1%	-5%	/	-1%
O=C(CSc1nc(=O)n(Cc2ccccn2)c2c1CCC2)Nc1ccccc1	26µM*	1%	/	3%
O=C(CSc1ccc(-c2cccs2)nn1)Nc1ccccc1C(F)(F)F	-12%	17%	/	0%
Cc1cc(C)n2nc(-c3ccc(Br)cc3)cc2n1	?	26%	0	2.2µM*
CC(=O)c1ccc(N2CCN(C(=O)Nc3ccc(Cl)cc3)CC2)cc1	16µM*	-7%	-1	4%
Cn1c2cc(S(C)=O)sc2c2cnn(Cc3ccccc3F)c(=O)c21 (stereo not given)	-14%	11%	/	/

Source: PubChem (National Center for Advancing Translational Sciences (NCATS))
